Bioassay records deposited in PubChem by National Center for Advancing Translational Sciences (NCATS).
This is a sample that favours compounds with a hit; in the whole collection about 8.9% have one here.
MCF10A rerep: A quantitative high throughput screen for small molecules that induce DNA re-replication in MCF 10a normal breast cells | MCF 10A DNA re-replication, Hoechst nuclear intensity, 48 h | Potency, µM (highest dose often 46.1 µM), hits mostly activators | hit rate 2.9% among 350,000 | AID 624296, 2012; further: nearly all actives have a fitted effect of over 50% in size
DRD3 antagonist: qHTS of D3 Dopamine Receptor Antagonist: qHTS. D3R cells, DiscoveRx beta-arrestin luminescence, antagonist mode; stronger effect = lower value. D(3) dopamine receptor (Homo sapiens), P35462. max response, negative = inhibition, %. hit rate 2.5% among 360,000; in the data active means max response below about -50%; inconclusive means no clear call, values can overlap the other calls
Target sequence (P35462 whole entry, looked up): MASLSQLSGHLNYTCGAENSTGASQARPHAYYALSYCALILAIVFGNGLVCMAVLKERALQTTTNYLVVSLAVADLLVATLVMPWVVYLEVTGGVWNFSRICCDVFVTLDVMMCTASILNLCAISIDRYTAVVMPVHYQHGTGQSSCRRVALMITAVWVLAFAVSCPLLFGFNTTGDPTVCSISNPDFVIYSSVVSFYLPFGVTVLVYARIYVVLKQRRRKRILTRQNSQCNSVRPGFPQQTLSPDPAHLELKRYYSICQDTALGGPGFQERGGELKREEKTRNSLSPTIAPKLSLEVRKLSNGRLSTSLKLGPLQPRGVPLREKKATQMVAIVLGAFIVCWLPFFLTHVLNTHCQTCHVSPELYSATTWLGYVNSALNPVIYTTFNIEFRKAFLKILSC
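Cells expressing the human receptor were seeded at 1500 cells/well, incubated overnight at 37 degrees C in 5% CO2, then exposed to library compounds with dopamine controls for 90 minutes at 37 degrees C before luminescent detection.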
KB-3-1 tox: qHTS assay for MDR1-selective chemotherapeutics: Primary screen using the parental adenocarcinoma cell KB-3-1. KB-3-1 viability, CellTiter-Glo ATP luminescence, 72 h. Potency, µM (top dose mostly 46.1 µM), usual class: cytotoxic. hit rate 1.4% among 400,000. AID 1347075, 2019; further: nearly all actives have a fitted effect of over 60% in size
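Multi-concentration cytotoxicity screen in KB-3-1 cells grown in DMEM lacking phenol red with 10% FBS. After 72 h at 37 °C with compound, ATP-dependent luminescence was recorded.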
SW480 rereplic: A quantitative high throughput screen for small molecules that induce DNA re-replication in SW480 colon adenocarcinoma cells; hit rate 1.8% among 340,000; Potency, µM (top dose mostly 46.1 µM), hits mostly activators; SW480 DNA re-replication, Hoechst DNA content imaging, 48 h; further: nearly all actives have a fitted effect of over 55% in size
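Per well, 250 cells were exposed to pinned compound for 48 hr. Nuclear DNA was visualised with Hoechst (40 min, 37 C) and total object intensity recorded by fluorescence scanning.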
KB-V1 MDR tox: qHTS assay for MDR1-selective chemotherapeutics: Primary screen using the drug-selected MDR subline cells KB-V1. KB-V1 MDR cells viability, CellTiter-Glo, 72 h. Potency, µM (highest dose often 46.1 µM), actives largely listed as cytotoxic. hit rate 3.4% among 400,000. AID 1347076, 2019; further: nearly all actives have a fitted effect of over 60% in size
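qHTS viability screen in drug-selected KB-V1 MDR cells: 72 h compound treatment at 37 degrees C, ATP luminescence end point.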
DRD3 agonist: qHTS of D3 Dopamine Receptor Agonist: qHTS | hit rate 0.58% among 410,000 | max activation, % | D(3) dopamine receptor (Homo sapiens), P35462 | D3R DiscoveRx beta-arrestin cells, luminescence, 90 min | AID 652048, 2013; in the data active means max activation above about 30%
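Cells at 1500/well, incubated overnight, then treated with pinned compounds (dopamine as control) for 90 min at 37 degrees C. DiscoveRx reagent added for 30 - 60 minutes at room temperature; luminescence read.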
Hits are given with their value; [ ] = another dose, or the depositor's remark. Unless noted, the call rests on the fitted dose curve; in most records, active means well fitted curve in the direction sought with a large enough effect; inconclusive means small, poorly fitted or top-dose-only effect, or another doubt; inactive means no such curve, though single readings can be large; an effect the other way counts as inactive or inconclusive.

CCOc1ccc(NC2=CC(=O)C(=O)c3ccccc32)cc1 was read as MCF10A rerep inconclusive, DRD3 antagonist inactive, KB-3-1 tox 6.5µM, SW480 rereplic 13µM, KB-V1 MDR tox 4.1µM and DRD3 agonist inactive.
`CC(C)(C)S(=O)N1Cc2cc(=O)n(Cc3ccccc3)c(CCO)c2[C@H]1CCO` (some centres not stated) gave MCF10A rerep inconclusive, DRD3 antagonist inactive, KB-3-1 tox inactive, SW480 rereplic inactive, KB-V1 MDR tox inactive and DRD3 agonist inactive.
`CCOC(=O)NC(NC(=S)Nc1ccc(OCC)cc1)C(Cl)(Cl)Cl` (configuration not stated) gave MCF10A rerep inactive, DRD3 antagonist inactive, KB-3-1 tox inconclusive, SW480 rereplic inactive, KB-V1 MDR tox inactive and DRD3 agonist inactive.
Screening COc1ccc(OCc2ccc(-c3nc(C#N)c(N4CCN(c5cccc(Cl)c5)CC4)o3)o2)cc1 returned KB-3-1 tox inactive, KB-V1 MDR tox inactive and DRD3 agonist inactive.
Screening Cn1c(N2CCN(C(c3ccccc3)c3ccccc3)CC2)nc2c1c(=O)[nH]c(=O)n2C returned MCF10A rerep inactive, DRD3 antagonist inactive, KB-3-1 tox inconclusive, SW480 rereplic inactive, KB-V1 MDR tox 20.6µM and DRD3 agonist inactive.
`O=C(C1CCN(S(=O)(=O)c2ccc(Cl)s2)CC1)N1CCN(c2ccccc2)CC1` gave MCF10A rerep inactive, DRD3 antagonist inactive, KB-3-1 tox inactive, SW480 rereplic inactive, KB-V1 MDR tox 18µM and DRD3 agonist inactive.
`COc1ccc(OC)c(-c2cc(C(=O)Nc3cccc(Cl)c3C)no2)c1` gave KB-3-1 tox inactive, KB-V1 MDR tox inactive and DRD3 agonist inactive.
Screening CCCOP(=O)(c1ccc(N(C)C)cc1)C(O)c1cccnc1 (configuration not stated) returned MCF10A rerep inactive, DRD3 antagonist inactive, KB-3-1 tox inactive, SW480 rereplic inactive, KB-V1 MDR tox inactive and DRD3 agonist 30.
For COc1ccc(CN2CCN(Cc3ccccc3)C(CCO)C2)cc1OC (configuration not stated) the results were MCF10A rerep inactive, DRD3 antagonist -72, KB-3-1 tox inactive, SW480 rereplic inactive, KB-V1 MDR tox inactive and DRD3 agonist inactive.
For Cc1ccc2cc(C#N)c(NCc3ccccc3)nc2c1 the results were MCF10A rerep 9.2µM, DRD3 antagonist inactive, KB-3-1 tox inactive, SW480 rereplic inconclusive, KB-V1 MDR tox inactive and DRD3 agonist inactive.
COCCNC(=S)N1CCN(Cc2cccc(OC)c2)CC1 was read as MCF10A rerep inactive, DRD3 antagonist inactive, KB-3-1 tox inactive, SW480 rereplic inactive, KB-V1 MDR tox inactive and DRD3 agonist inactive.
For O=C(/C=C/c1cccnc1)c1ccc(O)cc1 the results were MCF10A rerep inconclusive, DRD3 antagonist inactive, KB-3-1 tox inconclusive, SW480 rereplic 21µM, KB-V1 MDR tox inconclusive and DRD3 agonist inactive.
Screening CCN(CC)S(=O)(=O)c1ccc(N2CCCC2)c(NC(=O)C2=COCCO2)c1 returned MCF10A rerep inactive, DRD3 antagonist inactive, KB-3-1 tox inactive, SW480 rereplic inconclusive, KB-V1 MDR tox inactive and DRD3 agonist inactive.
CCc1nnc(N/N=C/c2ccccc2F)n1N was read as MCF10A rerep 25.9µM, DRD3 antagonist inactive, KB-3-1 tox inactive, SW480 rereplic inconclusive, KB-V1 MDR tox inactive and DRD3 agonist inactive.
Screening CCCOC1(C(F)(F)F)NC(=O)N(c2ccc(Cl)cc2)C1=O (configuration not stated) returned KB-3-1 tox inactive, KB-V1 MDR tox inactive and DRD3 agonist inactive.
`COc1ccc(-c2cc(C(=O)Nc3cccc(S(=O)(=O)NCc4ccco4)c3)c3ccccc3n2)cc1OC` gave MCF10A rerep 12µM, DRD3 antagonist inactive, KB-3-1 tox inactive, SW480 rereplic inconclusive, KB-V1 MDR tox inconclusive and DRD3 agonist inactive.
Screening O=S(=O)(c1ccc(Br)cc1)c1nc(-c2cccs2)oc1SCc1ccc(F)cc1 returned KB-3-1 tox inactive, KB-V1 MDR tox inactive and DRD3 agonist inactive.
`N=c1oc2ccccc2cc1-c1nc(-c2ccccc2)cs1` gave MCF10A rerep 10µM, DRD3 antagonist inactive, KB-3-1 tox inactive, SW480 rereplic 13µM, KB-V1 MDR tox 23µM and DRD3 agonist inactive.
For CN(C)c1ccc(C(=O)C=Cc2ccc([N+](=O)[O-])cc2)cc1 the results were DRD3 antagonist inactive, KB-3-1 tox inactive, KB-V1 MDR tox inactive and DRD3 agonist inactive.
COc1ccc(-c2cc(C(F)(F)F)n3nc(-c4ccc(Cl)cc4)cc3n2)cc1OC was read as KB-3-1 tox inactive, KB-V1 MDR tox inactive and DRD3 agonist inactive.
For CCOC(=O)c1ccc(NC(=S)N2CCSC2c2ccc(OC)cc2)cc1 (configuration not stated) the results were MCF10A rerep inactive, DRD3 antagonist inconclusive, KB-3-1 tox inactive, SW480 rereplic inactive, KB-V1 MDR tox 18.4µM and DRD3 agonist inactive.
Screening Cc1cc(C)c(NC(=O)Cn2nnc(-c3nc(-c4ccccc4)no3)c2N)c(C)c1 returned KB-3-1 tox inactive, KB-V1 MDR tox inactive and DRD3 agonist inactive.
c1cnc2nc3c4ccccc4c4ccccc4c3nc2c1 was read as MCF10A rerep 10µM, DRD3 antagonist inactive, KB-3-1 tox inactive, SW480 rereplic 23µM, KB-V1 MDR tox inactive and DRD3 agonist inactive.
Cc1ccc(CNC(=O)C2CCC(=O)N2CCc2ccccc2)cc1 (configuration not stated) was read as MCF10A rerep inactive, DRD3 antagonist -57, KB-3-1 tox inactive, SW480 rereplic inactive, KB-V1 MDR tox inconclusive and DRD3 agonist inactive.
Screening C(=C\c1nc2ccccc2[nH]1)/c1ccccc1 returned MCF10A rerep 5.2µM, DRD3 antagonist inactive, KB-3-1 tox 18µM, SW480 rereplic 15µM, KB-V1 MDR tox inactive and DRD3 agonist inactive.
For COc1ccc([C@H]2CC(=O)C=C(c3cc(F)ccc3OC)C2)cc1 the results were MCF10A rerep 21µM, DRD3 antagonist inactive, KB-3-1 tox inconclusive, SW480 rereplic inconclusive, KB-V1 MDR tox inconclusive and DRD3 agonist inactive.
For CC1Cc2ccccc2N1C(=O)CSc1nnc(CNc2ccccc2)o1 (configuration not stated) the results were MCF10A rerep inactive, DRD3 antagonist inactive, KB-3-1 tox inconclusive, SW480 rereplic inactive, KB-V1 MDR tox 16.4µM and DRD3 agonist inactive.
For COc1ccc(-n2c(=O)c3ccc(C(=O)NCc4ccc(C)cc4)cc3n(CC(=O)Nc3cccc(F)c3)c2=O)cc1 the results were KB-3-1 tox inactive, KB-V1 MDR tox inactive and DRD3 agonist inactive.
`Cc1cccc2sc(N(CCCN(C)C)C(=O)CN3C(=O)c4ccccc4C3=O)nc12` gave MCF10A rerep inactive, DRD3 antagonist inactive, KB-3-1 tox inactive, SW480 rereplic inactive, KB-V1 MDR tox inactive and DRD3 agonist inactive.
For COC(=O)c1sccc1NC(=O)c1ccc(C)o1 the results were MCF10A rerep inactive, DRD3 antagonist inactive, KB-3-1 tox inactive, SW480 rereplic inactive, KB-V1 MDR tox inactive and DRD3 agonist inactive.
